{
  "source": "PubChem BioAssay (NCATS)",
  "key": {"[1]": {"molecular_target": "Lysosomal acid glucosylceramidase (Homo sapiens) (UniProt P04062)", "sequence (P04062 whole entry, looked up)": "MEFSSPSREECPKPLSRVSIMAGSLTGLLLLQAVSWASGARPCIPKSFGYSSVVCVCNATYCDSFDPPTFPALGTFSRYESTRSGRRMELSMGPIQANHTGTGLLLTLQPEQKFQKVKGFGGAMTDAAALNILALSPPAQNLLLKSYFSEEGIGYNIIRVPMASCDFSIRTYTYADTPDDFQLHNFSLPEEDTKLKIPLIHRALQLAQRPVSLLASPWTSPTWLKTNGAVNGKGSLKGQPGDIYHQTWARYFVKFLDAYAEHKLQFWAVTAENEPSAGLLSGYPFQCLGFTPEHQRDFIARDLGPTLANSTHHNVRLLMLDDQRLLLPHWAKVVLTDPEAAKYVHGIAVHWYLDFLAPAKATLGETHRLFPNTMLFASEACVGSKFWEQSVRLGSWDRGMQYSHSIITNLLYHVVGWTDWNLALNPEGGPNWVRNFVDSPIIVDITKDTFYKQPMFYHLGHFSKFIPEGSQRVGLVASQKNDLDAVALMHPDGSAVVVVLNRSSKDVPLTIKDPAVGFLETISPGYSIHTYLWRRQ", "test": "Glucocerebrosidase-p2 (AID 348; in the data active = potency below about 10 µM; also: potency is read from the fitted curve at half-maximal effect)", "details": "purified GBA, blue fluorogenic substrate, 40 min", "in_short": "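Normal human glucocerebrosidase (0.2 nM) with blue fluorogenic substrate (80 uM final) in citrate/phosphate pH 5.9 with 10mM sodium taurocholate, 0.01% tween-20; 40 min RT, NaOH/glycine stop; fluorescence Ex 365/Em 440; AC50 from a titration from 0.6 nM upwards.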"}, "[2]": {"test": "AP1 Signaling Pathway (AID 357)", "details": "ME-180 AP-1-bla reporter, EGF-induced, beta-lactamase ratio, 5 h; series mostly up to 17.2 µM", "in_short": "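ME-180 cells with beta-lactamase reporter under AP-1 response element, stimulated with EC50 EGF; compounds tested in titration series, 5 h at 37 °C. CCF4 substrate added 2.5 h at room temperature; 460/530 nm emission ratio gave %activity and AC50.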"}, "[3]": {"molecular_target": "Cytochrome P450 1A2 (Homo sapiens) (UniProt P05177)", "sequence (P05177 whole entry, looked up)": "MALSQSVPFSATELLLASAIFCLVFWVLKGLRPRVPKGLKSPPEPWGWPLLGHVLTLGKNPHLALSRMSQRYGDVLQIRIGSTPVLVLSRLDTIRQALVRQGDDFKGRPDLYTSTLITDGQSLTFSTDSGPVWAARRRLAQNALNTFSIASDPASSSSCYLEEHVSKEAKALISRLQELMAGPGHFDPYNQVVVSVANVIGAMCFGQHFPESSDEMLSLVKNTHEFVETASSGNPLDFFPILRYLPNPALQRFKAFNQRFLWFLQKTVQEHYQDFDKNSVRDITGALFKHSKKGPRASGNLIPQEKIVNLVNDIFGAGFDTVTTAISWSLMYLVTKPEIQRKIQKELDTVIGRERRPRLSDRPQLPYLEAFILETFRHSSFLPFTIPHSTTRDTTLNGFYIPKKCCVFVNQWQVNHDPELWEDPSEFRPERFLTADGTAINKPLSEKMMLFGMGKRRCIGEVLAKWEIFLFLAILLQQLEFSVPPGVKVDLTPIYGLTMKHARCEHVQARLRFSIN", "test": "p450-cyp1a2 (AID 410; calls by dose curve; also: potency is read from the fitted curve at half-maximal effect)", "details": "recombinant CYP1A2, luciferin-ME demethylation, luminescence; series mostly up to 25.6 µM", "in_short": "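20nM CYP1A2, 100uM Luciferin-ME (=Km), 100mM KPO4; cpd 10 min RT; +NADPH regen, 60 min RT; stop/detect 20 min; luminescence. Normalized to furafylline 57 uM = full inhibition.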"}, "[4]": {"test": "NFAT Signaling Pathway (AID 444);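 also: carbachol stimulus at about its EC50 of 1 µM final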", "details": "Jurkat NFAT-bla M1, carbachol, beta-lactamase ratio, 5 h; series mostly up to 17.2 µM", "in_short": "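Read-out: CCF4 FRET ratio (460 nm/530 nm) after 1 h RT dye loading, used for %activity and AC50 from titration series. Cells: Jurkat NFAT-β-lactamase/M1 line, treated with compound plus 1 uM carbachol for 5 h, 37 °C.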"}, "[5]": {"test": "Stat Signaling Pathway (AID 446);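 also: ME-180 cervical cancer cells given 40 pM IL-6 alongside compound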", "details": "ME-180 SIE beta-lactamase reporter, IL-6 stimulated, 5 h; series mostly up to 17.2 µM", "in_short": "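Overnight-plated ME-180 cells bearing a STAT Inducible Element beta-lactamase reporter; 5 h co-exposure to compound and 40 pM IL-6; values normalized to 300 pM IL-6 and 125 nM JAK inhibitor controls.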"}, "[6]": {"molecular_target": "Glucocorticoid receptor (Homo sapiens) (UniProt P04150)", "sequence (P04150 whole entry, looked up, the tested form may be a part)": "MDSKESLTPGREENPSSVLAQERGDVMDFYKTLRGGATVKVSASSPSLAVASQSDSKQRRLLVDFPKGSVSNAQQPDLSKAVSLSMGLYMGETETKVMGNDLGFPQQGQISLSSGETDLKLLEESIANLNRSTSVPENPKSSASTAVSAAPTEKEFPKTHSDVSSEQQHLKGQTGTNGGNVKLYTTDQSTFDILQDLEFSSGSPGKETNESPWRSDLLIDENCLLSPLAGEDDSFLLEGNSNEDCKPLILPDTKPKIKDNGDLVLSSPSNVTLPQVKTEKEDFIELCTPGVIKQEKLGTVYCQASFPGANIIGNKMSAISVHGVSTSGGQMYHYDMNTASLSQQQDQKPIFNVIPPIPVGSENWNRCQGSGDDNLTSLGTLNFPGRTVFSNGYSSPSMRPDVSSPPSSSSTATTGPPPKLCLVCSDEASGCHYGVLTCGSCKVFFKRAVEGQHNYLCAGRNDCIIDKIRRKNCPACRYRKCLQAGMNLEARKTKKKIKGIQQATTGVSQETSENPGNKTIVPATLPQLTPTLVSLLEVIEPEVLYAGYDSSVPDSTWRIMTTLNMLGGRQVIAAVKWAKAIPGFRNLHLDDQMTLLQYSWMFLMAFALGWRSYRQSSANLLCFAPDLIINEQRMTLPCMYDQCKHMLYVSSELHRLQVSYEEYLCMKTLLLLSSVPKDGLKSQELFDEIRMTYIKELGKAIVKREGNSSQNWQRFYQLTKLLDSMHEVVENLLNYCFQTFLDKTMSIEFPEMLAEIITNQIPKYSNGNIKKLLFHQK", "test": "GR-EFC Redistribution (AID 451; calls by dose curve; also: potency is read from the fitted curve at half-maximal effect)", "details": "CHO-K1 GR-EFC translocation, beta-gal luminescence, 2 h", "in_short": "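Translocation of GR-ED fusion to nuclear EA restores b-gal, read by luminescence after 1 h room-temperature detection. Engineered CHO-K1 biosensor cells, 1,000/well, exposed 2 h at 37 C to titrations up to 46 uM final.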"}, "[7]": {"molecular_target": "Mitogen-activated protein kinase 10 (Mus musculus) (UniProt Q61831)", "test": "JNK3 AlphaScreen Assay (AID 530)", "details": "JNK3 lysate, c-Jun phosphorylation; series mostly up to 25.6 µM", "in_short": "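Kinase buffer: 20 mM Tris-HCl pH 7.6, 10 mM MgCl2, 1 mM DTT, 0.1 mM Na3VO4, 0.01% Tween-20; ATP 10 uM. Substrate biotin-GST-cJun(1-79), enzyme from activated HepG2 lysates. Detection by Ser73 phospho-antibody AlphaScreen.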"}, "[8]": {"molecular_target": "3',5'-cyclic-AMP phosphodiesterase 4B (Homo sapiens) (UniProt Q07343)", "sequence (Q07343 whole entry, looked up)": "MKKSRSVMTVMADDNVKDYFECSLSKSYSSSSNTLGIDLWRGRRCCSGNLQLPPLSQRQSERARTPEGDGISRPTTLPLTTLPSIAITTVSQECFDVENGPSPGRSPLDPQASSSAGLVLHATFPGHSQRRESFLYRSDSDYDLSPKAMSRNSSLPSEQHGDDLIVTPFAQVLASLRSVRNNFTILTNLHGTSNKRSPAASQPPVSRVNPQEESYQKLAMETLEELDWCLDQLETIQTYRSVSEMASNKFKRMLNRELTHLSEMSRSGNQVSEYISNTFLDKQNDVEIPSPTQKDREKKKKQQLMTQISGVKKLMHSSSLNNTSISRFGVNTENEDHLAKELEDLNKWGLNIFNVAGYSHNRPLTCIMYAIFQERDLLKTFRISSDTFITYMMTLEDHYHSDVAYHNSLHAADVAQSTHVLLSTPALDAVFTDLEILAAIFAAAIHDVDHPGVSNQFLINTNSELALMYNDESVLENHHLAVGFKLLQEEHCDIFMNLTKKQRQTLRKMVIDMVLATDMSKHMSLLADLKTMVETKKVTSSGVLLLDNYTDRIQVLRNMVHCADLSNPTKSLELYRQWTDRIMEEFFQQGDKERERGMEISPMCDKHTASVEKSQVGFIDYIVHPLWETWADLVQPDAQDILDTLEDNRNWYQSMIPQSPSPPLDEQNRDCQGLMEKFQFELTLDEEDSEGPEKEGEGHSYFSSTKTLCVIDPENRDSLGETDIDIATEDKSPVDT", "test": "qHTS Assay for Inhibitors of PDE-IV (AID 607; active = well fitted activation curve with a large enough effect in the main read-out, with a control signal flat, not every such curve was filed as active)", "details": "HEK293 ACTOne CNG channel cells, membrane potential fluorescence; series mostly up to 22.9 µM", "in_short": "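Live HEK293 cells with a modified cyclic nucleotide-gated (CNG) channel report intracellular cAMP via membrane-potential dye fluorescence (ex 535/em 590 nm). Endogenous PDE-IV was targeted. Compounds were tested at up to 22.9 uM final; RO 20-1724 100 uM served as control.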"}},
  "note": "A number with no mark means an inactive call. Results filed as inconclusive are left out. Entries that show only a call come without a potency. The source made the active and inactive calls. Unless noted, calls follow the shape of the dose curve; as a rule, active = well fitted curve in either direction with a large enough effect (not every such curve was filed as active); inconclusive = small, poorly fitted or top-dose-only effect, or another doubt; inactive = flat fitted curve, though single readings scatter.",
  "data": [
    {"smiles": "NC(=O)c1nnn(Cc2cc(Cl)c(C(=O)c3ccc(Cl)cc3)c(Cl)c2)c1N", "values": [
      {"measurement": "Potency", "setting": "[1]", "result": "> 11.4", "unit": "µM"},
      {"measurement": "outcome", "setting": "[2]", "result": "inactive"},
      {"measurement": "activity change, negative = inhibition", "setting": "[3]", "result": "-2.2% [at 2.29 µM]"},
      {"measurement": "outcome", "setting": "[4]", "result": "inactive"},
      {"measurement": "outcome", "setting": "[5]", "result": "inactive"},
      {"measurement": "Potency", "setting": "[6]", "result": "> 9.22", "unit": "µM"},
      {"measurement": "Potency", "setting": "[7]", "result": "inactive"},
      {"measurement": "outcome", "setting": "[8]", "result": "inactive"}
    ]},
    {"smiles": "CCCCC(C=O)NC(=O)C(CC(C)C)NC(=O)OCc1ccccc1", "note": "(stereo unspecified)", "values": [
      {"measurement": "Potency", "setting": "[6]", "result": "> 46", "unit": "µM"},
      {"measurement": "Potency", "setting": "[7]", "result": "inactive"},
      {"measurement": "outcome", "setting": "[8]", "result": "inactive"}
    ]},
    {"smiles": "O=S(=O)(O)c1ccc2cc(N=Nc3cc(S(=O)(=O)O)c4cccnc4c3O)ccc2c1", "values": [
      {"measurement": "Potency", "setting": "[1]", "result": "> 11.4", "unit": "µM"},
      {"measurement": "outcome", "setting": "[2]", "result": "inactive"},
      {"measurement": "activity change, negative = inhibition", "setting": "[3]", "result": "-18.8% [at 2.29 µM]"},
      {"measurement": "outcome", "setting": "[4]", "result": "inactive"},
      {"measurement": "Potency", "setting": "[6]", "result": "> 9.22", "unit": "µM"},
      {"measurement": "Potency", "setting": "[7]", "result": "inactive"},
      {"measurement": "outcome", "setting": "[8]", "result": "inactive"}
    ]},
    {"smiles": "CN(C)c1ccccc1CN1CCCN(Cc2ccccc2N(C)C)C1c1ccncc1", "values": [
      {"measurement": "Potency", "setting": "[1]", "result": "> 11.4", "unit": "µM"},
      {"measurement": "outcome", "setting": "[2]", "result": "inactive"},
      {"measurement": "Potency", "setting": "[3]", "result": "inactive"},
      {"measurement": "outcome", "setting": "[4]", "result": "inactive"},
      {"measurement": "outcome", "setting": "[5]", "result": "inactive"},
      {"measurement": "Potency", "setting": "[6]", "result": "> 9.22", "unit": "µM"},
      {"measurement": "Potency", "setting": "[7]", "result": "inactive"},
      {"measurement": "outcome", "setting": "[8]", "result": "inactive"}
    ]},
    {"smiles": "NCC1CCC(C(=O)O)CC1", "note": "(stereo unspecified)", "values": [
      {"measurement": "outcome", "setting": "[2]", "result": "inactive"},
      {"measurement": "Potency", "setting": "[3]", "result": "inactive"},
      {"measurement": "outcome", "setting": "[4]", "result": "inactive"},
      {"measurement": "outcome", "setting": "[5]", "result": "inactive"},
      {"measurement": "Potency", "setting": "[7]", "result": "inactive"},
      {"measurement": "outcome", "setting": "[8]", "result": "inactive"}
    ]},
    {"smiles": "Cc1cc(NC(=O)Nc2ccc(N(C)C)cc2)c2cc(F)cc(F)c2n1", "values": [
      {"measurement": "Potency", "setting": "[3]", "result": "0.126 µM (active)"},
      {"measurement": "Potency", "setting": "[6]", "result": "> 46", "unit": "µM"}
    ]},
    {"smiles": "COc1ccc(CCN(C)CCCOc2ccc(S(=O)(=O)c3[nH]c4ccccc4c3C(C)C)cc2)cc1OC", "values": [
      {"measurement": "Potency", "setting": "[6]", "result": "> 46", "unit": "µM"},
      {"measurement": "outcome", "setting": "[8]", "result": "inactive"}
    ]},
    {"smiles": "NS(=O)(=O)c1cc(Cl)c(Cl)c(S(N)(=O)=O)c1", "values": [
      {"measurement": "outcome", "setting": "[2]", "result": "inactive"},
      {"measurement": "Potency", "setting": "[3]", "result": "inactive"},
      {"measurement": "outcome", "setting": "[4]", "result": "inactive"},
      {"measurement": "outcome", "setting": "[5]", "result": "inactive"},
      {"measurement": "Potency", "setting": "[6]", "result": "> 20.6", "unit": "µM"},
      {"measurement": "Potency", "setting": "[7]", "result": "inactive"},
      {"measurement": "outcome", "setting": "[8]", "result": "inactive"}
    ]},
    {"smiles": "CCCCC[C@H](O)C=C[C@H]1[C@H](O)CC(=O)[C@H]1CCCCCCC(=O)O", "values": [
      {"measurement": "Potency", "setting": "[6]", "result": "> 46", "unit": "µM"},
      {"measurement": "Potency", "setting": "[7]", "result": "inactive"}
    ]},
    {"smiles": "CCC(=C(CC)c1ccc(O)cc1)c1ccc(O)cc1", "values": [
      {"measurement": "Potency", "setting": "[3]", "result": "15.8 µM (active)"},
      {"measurement": "Potency", "setting": "[6]", "result": "> 20.6", "unit": "µM"},
      {"measurement": "Potency", "setting": "[7]", "result": "inactive"},
      {"measurement": "outcome", "setting": "[8]", "result": "inactive"}
    ]},
    {"smiles": "COc1nccc(-c2c(-c3ccc(F)cc3)ncn2C2CCC(O)CC2)n1", "note": "(stereo unspecified)", "values": [
      {"measurement": "Potency", "setting": "[6]", "result": "> 46", "unit": "µM"},
      {"measurement": "outcome", "setting": "[8]", "result": "inactive"}
    ]}
  ]
}
